Results on 40 compounds are retold here after PubChem BioAssay (NCATS).

The structures appear in SMILES notation. Records with an inconclusive call do not appear. Where a call stands in place of a potency, no number is given. The source made the active and inactive calls. Calls follow the shape of the dose curve; as a rule, active = well fitted cell-killing curve with a large enough effect; inconclusive = small, poorly fitted or top-dose-only effect; inactive = flat fitted curve, though single readings scatter.
Potency is read from the fitted curve at half-maximal effect.

The nature of this assay: qHTS of pediatric cancer cell lines to identify multiple opportunities for drug repurposing: Primary screen for BT-12 cells (AID 1347101). Also: nearly all actives have a fitted effect of over 25% in size. The settings on record: BT-12 viability, CellTiter-Glo luminescence, 48 h; series mostly up to 57.3 µM. The text has this: Drug repurposing or repositioning has been offered as a strategy for drug development in oncology programs. This approach has special potential for childhood cancers and other rare or orphan diseases, where the expected return on new drug development has been a disincentive to pharmaceuticals.
In this project we exploit the poly-pharmacology of drugs to discover new indications via phenotypic screening of a panel of 19 well-characterized cell lines derived from solid tumors seen in children and adolescents. The goal is to identify approved drugs with previously unrecognized anticancer properties that has the potential to reveal new mechanisms and biological processes involved in carcinogenesis or drug resistance. We employed a titration-based paradigm (quantitative high-throughput screening or qHTS), where all compounds were tested at multiple concentrations for their effect on cell viability. Concentration-response curves (CRCs) were derived directly from the primary screen, and both potency and efficacy values were used to identify compounds with robust bioactivity profiles. We screened the NIH Chemical Genomics Center (NCGC) Pharmaceutical Collection (NPC) and Mechanism Interrogation Plate (MIPE) small molecule collections of approved and investigational compounds against these cell lines; and measured metabolically active cells after 48 hours of compound treatment as a proxy for cell viability.
Assay Submitter: Nathalia J. Martinez, National Center for Advancing Translational Sciences, National Institutes of Health, Rockville, MD, USA; email: natalia.martinez@nih.gov
[1] Shen, M et al. Quantitative high-throughput phenotypic screening of pediatric cancer cell lines identifies multiple opportunities for drug repurposing. Oncotarget 2017 Dec 19;9(4):4758-4772. PMID 29435139.
The cells were obtained from University of North Carolina (UNC), Pediatric Preclinical Testing Program (PPT), and Coriell Institute (CI).
qHTS cell viability assay:
Cells were assayed in growth media at a density of 500-1,000 cells/well. Five microliters of cells were dispensed into 1,536-well, white, solid-bottom, TC-treated plates (Greiner Bio One) using a multidrop dispenser and incubated at 37 degrees C, 5% CO2, under a humidified atmosphere for 5 hours. Twenty-three nanoliters of compounds and controls (neutral control DMSO or positive control bortezomib at final concentration of 2.3 µM) were subsequently transferred by Kalypsys pintool. For primary screens, the MIPE collection was tested at 11-point dilutions (final concentrations range from 0.78 nM to 46 µM) and the NPC collection at 8-point dilutions (final concentrations range from 0.59 nM to 46 µM). Compounds tested in follow-up screens were assayed at 11-point dilutions. Cells were incubated for 48 hours, followed by addition of 3 µL of CellTiter-Glo (Promega). After a 15 min incubation at room temperature, samples were analyzed for luminescence intensity using a ViewLux High-throughput CCD imager equipped with clear filters.
Turning to `C=C(C)[C@H]1CN[C@H](C(=O)O)[C@H]1CC(=O)O`, the Potency entry is “inactive”. As to `ClCCN1CCCC1`, the Potency entry was “inactive”. For the compound `O=C1c2ccccc2C(=O)c2ccccc21`, the Potency entry was “inactive”. Consider `C[C@]12CC[C@@H]3c4ccc(OC(=O)N(CCCl)CCCl)cc4CC[C@H]3[C@@H]1CC[C@@H]2OP(=O)(O)O`, for which the Potency entry is “inactive”. To `O=C1OC(c2ccc(O)c(S(=O)(=O)O)c2)(c2ccc(O)c(S(=O)(=O)O)c2)c2c(Br)c(Br)c(Br)c(Br)c21` belongs “inactive”; to `CC(C)N(CCC(C(N)=O)(c1ccccc1)c1ccccn1)C(C)C` (stereo not given), “inactive”.

For `CC(C)(N)Cc1ccccc1Cl`, the Potency result was “inactive”.

With `O=C(Nc1ccc(Br)cc1)c1cc(Br)cc(Br)c1O`, the Potency was 27.6 µM (active).

On to `COc1cccc([C@@]2(O)CCCC[C@@H]2CN(C)C)c1`, for which the Potency entry is “inactive”. To `COC(=O)C(Cl)C(=O)OC` belongs “inactive”. To `O=[N+]([O-])O[C@H]1CO[C@H]2[C@@H]1OC[C@H]2O[N+](=O)[O-]` belongs “inactive”; to `O=C(N/N=C/c1ccc([N+](=O)[O-])o1)c1cc([N+](=O)[O-])cc([N+](=O)[O-])c1O`, “inactive”. To `CCCCCCC(=O)CCCCCC/C=C/C[C@@H](O)[C@H](O)[C@@](N)(CO)C(=O)O` belongs “inactive”. On to `CCC1(c2ccc(N)cc2)CCC(=O)NC1=O` (stereo not given), for which the Potency entry was “inactive”.

As to `COP(=S)(OC)SCN1C(=O)c2ccccc2C1=O`, the Potency result was “inactive”. Then `CC(C(=O)c1ccccc1)N(C)C` (stereo not given), with “inactive”; and `CNCC(=O)c1ccc(O)c(O)c1`, with “inactive”; and `Clc1ccc(C(c2ccc(Cl)cc2)C(Cl)(Cl)Cl)cc1`, with “inactive”. As to `COc1cccc(C(=O)CCN[C@@H](C)[C@H](O)c2ccccc2)c1`, the Potency result is “inactive”. To `Oc1ccc(Cl)cc1` belongs “inactive”; to `CCN[C@H](C)Cc1cccc(C(F)(F)F)c1`, “inactive”; to `CCN(CC)C(=O)[C@@H]1C=C2c3cccc4[nH]cc(c34)C[C@H]2N(C)C1`, “inactive”. As for `Cc1ncsc1CCCl`, the Potency entry was “inactive”. Then `NCCc1ccc(O)cc1`, with “inactive”; and `CC(NC(C)(C)C)C(=O)c1cccc(Cl)c1` (stereo not given), with “inactive”. Consider `CCOP(=S)(OCC)Oc1ccc2c(C)c(Cl)c(=O)oc2c1`, for which the Potency entry is “inactive”. Take `O=C1CN=C(c2ccccc2)c2cc([N+](=O)[O-])ccc2N1`: the Potency entry was “inactive”. Turning to `C=CCC1([C@H](C)CCC)C(=O)NC(=O)NC1=O`, the Potency result is “inactive”.

As to `CNC(C)(C)Cc1ccccc1`, the Potency result was “inactive”.

For `COc1cc(CCN)cc(OC)c1OC`, the Potency result is “inactive”. To `O=C(O)c1ccc(=O)[nH]c1` belongs “inactive”; to `CC(C)C[C@H](CN)CC(=O)O`, “inactive”. To `CCCCC/C=C\C/C=C\C/C=C\C/C=C\CCCC(=O)NCC(=O)O` belongs “inactive”; to `NC1=NC(=O)C(c2ccccc2)O1` (stereo not given), “inactive”; to `C[C@]12CC[C@@H]3c4ccc(OC(=O)N(CCCl)CCCl)cc4CC[C@H]3[C@@H]1CC[C@@H]2O`, “inactive”.

For the compound `CN1C(=O)NC(=O)C(C)(C2=CCCCC2)C1=O` (stereo not given), the Potency result is “inactive”. To `CN1CC[C@]23c4c5ccc(O)c4O[C@H]2[C@@H](O)CC[C@H]3[C@H]1C5` belongs “inactive”. Then `CCC1(c2ccccc2)C(=O)N(COC)C(=O)N(COC)C1=O`, with “inactive”.

On to `c1ccc(N2CCNCC2)cc1`, for which the Potency entry was “inactive”. To `CC(Cc1ccccc1)N(C)Cc1ccco1` (stereo not given) belongs “inactive”.
